# Source: PubChem (National Center for Advancing Translational Sciences (NCATS))
# HT1080-NT tox: kills 2HG-producing HT-1080-NT fibrosarcoma cells; HT-1080-NT fibrosarcoma viability, CellTiter-Glo ATP luminescence, 48 h; Potency, µM (top dose mostly 46.1 µM), inactives show top-dose activity, negative = less viability, actives largely listed as cytotoxic; hit rate 1.6% among 360,000;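 note: NT is the 2HG producing partner of a matched IDH1 knockdown line; potency is the fitted concentration of half-maximal effect; 0% = DMSO-treated cells and -100% = media-only wells without cells; nearly all actives have a fitted effect of over 55% in size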
#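 A 48-hour cytotoxicity screen used HT-1080-NT cells plated 2 hours before compound delivery. ATP-based CellTiter-Glo luminescence measured viability, normalized to DMSO and no-cell controls.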
# IL1B secr inh: blocks inflammasome-driven IL-1 beta release; THP-1 LPS/ATP IL-1B secretion, AlphaLISA, 16 h; active compounds read low; activity change, % at 57.5 µM; hit rate 4.7% among 360,000; in the data active = activity change below about -50%; inconclusive = mostly about -30% to -49%
#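 Secreted IL-1B measured by AlphaLISA bead assay after 16 h compound exposure of THP-1 cells; compounds (final up to 57.5 uM) added 1 h before LPS (250 ng/mL) and ATP (1.25 mM) stimulation; lower signal means less secretion.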
# TDP1 cell CPT: DT40-hTDP1 cell growth loss with CPT. chicken DT40 Tdp1-/-;hTDP1 cells + 20 nM CPT, ATP luminescence, 48 h. Potency, µM (highest dose often 46.2 µM), for the others: at the highest dose activity change, negative = growth inhibition, usual class: inhibitors. hit rate 12% among 420,000; note: potency is the fitted concentration of half-maximal effect; nearly all actives have a fitted effect of over 55% in size
#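 Chicken DT40 Tdp1-/- cells complemented with human TDP1, 400 cells/well, exposed to compounds plus 20 nM camptothecin for at least 48 h at 37 C; viability read as ATP content by CellTiter-Glo luminescence.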
# HT1080 IDH1KD tx: toxicity to HT-1080 IDH1 knockdown cells (counter line). hit rate 2% among 360,000. Potency, µM (series often up to 46.1 µM), for the others: at the top dose activity, negative = toxicity, hits mostly cytotoxic. AID 686971. HT-1080 IDH1 knockdown viability, ATP luminescence, 48 h;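 note: potency is the fitted concentration of half-maximal effect; 0% = DMSO wells and -100% = cell-free medium wells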
#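 HT-1080-IDH1KD cells (IDH1 knocked down), 750/well in RPMI with 5% FBS, treated with compound 48 h at 37 degrees C. Viability by CellTiter-Glo luminescence, normalised to DMSO and no-cell wells; concentration-response curves classed.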
# ELG1 DNA repair: inhibitors of ELG1-dependent DNA repair in HEK293T cells; HEK293T ELG1-luciferase reporter, luminescence, 16 h; DNA damage induced by 5-fluorouridine; Potency, µM (doses to about 46.1 µM), inactives show at the top dose activity change, negative = inhibition, hits mostly inhibitors; AID 504467; hit rate 2.3% among 330,000; note: potency is the fitted concentration of half-maximal effect; nearly all actives have a fitted effect of over 55% in size
#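 DMSO vehicle served as the neutral condition. Each well held 2,000 cells given 5-fluorouridine plus compound; after 16 hr at 37 °C/5% CO2, ONE-Glo was added and luciferase measured 30 min later.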
# DT40 TDP1 no CPT: qHTS for Inhibitors of human tyrosyl-DNA phosphodiesterase 1 (TDP1): qHTS in cells in absence of CPT | DT40 Tdp1-/- hTDP1 cells, no CPT, ATP luminescence, 48 h | Potency, µM (top dose mostly 46.2 µM), without a hit: at the highest dose activity change, negative = growth inhibition, hits mostly inhibitors | hit rate 15% among 420,000; note: potency is the fitted concentration of half-maximal effect; nearly all actives have a fitted effect of over 55% in size
#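 No-CPT arm: Tdp1-/-;hTDP1 DT40 cells (400/well) plus compounds, incubated ≥48 hr at 37 °C. Readout CellTiter-Glo luminescence.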
# The depositor's hits bear a star; u = inconclusive; x = no result shown; ! = a repeat was not active. Only some compounds are listed: those with a hit (about 19% of all), similar ones and a draw of the others. Unless noted, calls come from the whole dose curve; as a rule, active = well fitted curve in the direction sought with a large enough effect; inconclusive = small, poorly fitted or top-dose-only effect, or another doubt; inactive = no such curve, though single readings can be large; an effect the other way counts as inactive or inconclusive. Unless noted, % is set by controls: 0 for no effect and ±100 for the full control effect.
SMILES,HT1080-NT tox,IL1B secr inh,TDP1 cell CPT,HT1080 IDH1KD tx,ELG1 DNA repair,DT40 TDP1 no CPT
CCc1nn(CC(=O)NCc2ccc(C)cc2)c(=O)c2cc3occc3n12,x,x,-2.7%,x,x,-22.6%
Cc1cc(C)c2c(=O)cc(C(=O)NCc3ccccc3)oc2c1,-4.4%,29.9,3.7%,-11.2%,4.6%,-14.2%
COc1cc2c(cc1OC)C(COc1ccc3c(C)cc(=O)oc3c1)N(C(=O)C(C)C)CC2 (stereo not given),x,x,u,x,x,13µM*
N=c1sccn1CC(=O)Nc1ccccc1Cc1ccccc1,-4.8%,-51.1*,u,7.3%,-2.5%,u
Cc1ccc(Cn2c(C(C)NC(=O)c3ccccc3)nc3ccccc32)cc1 (stereo not given),x,x,u,x,x,6.51µM*
Cc1ccc(NC(=O)C2CCN(c3ncnc4c3nc3n4CCCCC3)CC2)nc1,2.1%,-16.5,23.1µM*,-25.5%,u,20.6µM*
Nc1ncnc2c1ncn2C1O[C@H](CO)[C@@H](O)[C@@H]1O (stereo not given in full),-1.8%,16.1,0.461µM*,0.3%,3.5%,0.206µM*
COc1cccc(C(=O)N2CCC(CCC(=O)Nc3cccc(C)c3)CC2)c1,-6.9%,-5.7,u,-0.3%,2.1%,-29.2%
CN(C)S(=O)(=O)c1ccc(C(=O)Nc2nc(-c3ccccc3)c(C(=O)c3ccccc3)s2)cc1,10.1%,18.1,u,-4.1%,1.1%,u
CC(C)(C)c1ccc(C(=O)N2CCC(NC(=O)c3ccccc3)CC2)cc1,-14.7%,6.9,14.6µM*,-1.9%,-10.0%,u
C/C=C/c1ccc(OCCCCNCc2ccco2)c(OC)c1,-29.5%,-58.1*,25.9µM*,u,-1.7%,u
CCOC(=O)C1(C)CCN1C(=O)c1ccccc1Br (stereo not given),25.1%,100.8,-13.4%,20.4%,x,-3.1%
COCCn1ccc2c(OCC(=O)NCCc3ccc(OC)c(OC)c3)cccc2c1=O,-1.3%,-6.6,6.3%,0.7%,u,1.2%
O=C1CCC(C(=O)NCCN2C(=O)S/C(=C\c3cccnc3)C2=O)=NN1,-13.5%,-2.5,u,-9.2%,5.9%,-16.4%
CS(=O)(=O)N(CC(=O)Nc1ccc(Br)cc1)C1CCCCC1,u,-3.6,u,u,-11.1%,23.1µM*
Cc1c(-c2ccc(Cl)cc2)oc(=O)c2c(N)n(-c3ccccc3)nc12,-0.2%,0.0,u,-17.0%,u,7.31µM*
CC(C)C[C@@H]1COc2cc(N3CCSCC3)ccc2S(=O)(=O)N1,13.9%,-4.1,-1.0%,15.8%,x,-11.5%
COC(=O)CN(c1ccccc1)S(=O)(=O)c1cc(Br)ccc1OC,10.2%,17.2,-3.2%,1.9%,4.6%,-0.3%
Cc1oc2ccc(O)c(CN3CCOCC3)c2c1C(=O)Nc1ccc(C(C)C)cc1,x,x,16.4µM*,x,x,16.4µM*
CCCCNc1ccc2c3c(cccc13)C(=O)N(CCCC)C2=O,u,-22.0,25.9µM*,u,u,20.6µM*
Cc1nc2ccccc2n1CCOc1ccccc1,-25.5%,u,u,-15.5%,1.3%,u
COC(=O)N1CCC2(CCCN(c3ccc(-c4ccccc4)cc3)C2)CC1,x,x,-1.6%,x,x,u
O=C(CN1CCN(Cc2ccc3c(c2)OCO3)CC1)Nc1cc(S(=O)(=O)N2CCCC2)ccc1Cl,2.9%,-2.9,u,9.6%,u,16.4µM*
CCCCC1=CC2=CC(=O)C(C)(OC(=O)CC)C(=O)C2=CN1c1ccc(OC)cc1 (stereo not given),-4.5%,25.3,25.9µM*,-2.3%,-2.0%,u
CSCCC(NS(=O)(=O)c1ccc(Cl)cc1)C(=O)OCC(=O)c1c(C)[nH]c2ccccc12 (stereo not given),-13.1%,-85.8*,u,-24.8%,u,14.6µM*
SMILES,HT1080-NT tox,IL1B secr inh,TDP1 cell CPT,HT1080 IDH1KD tx,ELG1 DNA repair,DT40 TDP1 no CPT
Cc1cc(F)ccc1-c1cc(C(=O)NCc2ccccc2)[nH]n1,12.2%,-23.7,25.9µM*,14.0%,x,u
CC(Cc1ccccc1)NC(=O)/C=C/c1ccc([N+](=O)[O-])cc1 (stereo not given),-0.1%,-23.2,25.9µM*,0.4%,-17.7%,18.4µM*
CNC(=O)[C@H]1O[C@@H](n2cnc3c(NCc4cccc(I)c4)nc(Cl)nc32)[C@H](O)[C@@H]1O,22.8%,-89.4*,u,7.4%,-25.7%,20.6µM*!
O=C(C(O)c1ccccc1)N1CCN(S(=O)(=O)c2ccc(F)c(F)c2)CC1 (stereo not given),20.4%,-8.9,1.7%,14.6%,x,1.0%
O=Cc1ccc2ccc3cccnc3c2n1,u,u,5.17µM*,u,-4.0%,3.26µM*
CCCCN1C(=O)C(CC(=O)NCCCN(C)C)CC(C(=O)N2CCCCCC2)=C1C (stereo not given),21.6%,1.0,-12.1%,-0.4%,x,-8.4%
CCc1ccc(-c2nn(CC(=O)NC3CCCC3)c3c2cnc2ccc(C)cc23)cc1,x,x,-18.9%,x,x,-3.6%
COc1cccc(C=C(C(C)=O)C(=O)c2ccccc2)c1,u,-113.4*,20.6µM*,16.4µM*,x,14.6µM*
COc1ccc(OCC(=O)OCC(=O)NC2CC2)cc1,16.9%,0.0,6.2%,7.0%,21.8%,22.4%
Cc1nn(-c2ccccc2)c(C)c1C=O,0.9%,3.2,-2.8%,3.9%,-9.4%,-18.8%
O=c1c2ccccc2nnn1CSc1nnc(C2COc3ccccc3O2)n1-c1ccccc1 (stereo not given),-16.4%,13.2,20.6µM*,-14.6%,u,u
COC(CNC(=O)CNC(=S)N(Cc1ccccc1)Cc1cccnc1)OC,17.5%,4.8,-6.6%,19.0%,-2.3%,-10.7%
CCOC(=O)c1c(NC(=O)CSc2cn(CCNC(=O)c3ccccc3F)c3ccccc23)sc2c1CCCC2,x,x,16.4µM*,x,x,16.4µM*
CCc1ccc2nc(N3CCC(C(=O)O)CC3)sc2c1,x,x,4.8%,x,x,-19.3%
CC(=O)Oc1ccc(-c2cccc(C(=O)OCC(=O)Nc3ccccc3Oc3ccccc3)c2)cc1,u,16.1,-26.8%,u,u,18.4µM*
CC(=O)N1CCC2(CCCN(C(=O)Nc3cccc(C#N)c3)C2)CC1,x,x,-0.6%,x,x,-5.3%
COc1ccc(C(=O)CC(=O)C(=O)Nc2c(C)cccc2C)cc1,-29.2%,-10.1,20.6µM*,-6.2%,-24.9%,9.2µM*
O=C(c1ccc(CS(=O)Cc2ccc(Cl)cc2)o1)N1CCN(c2cccc(Cl)c2)CC1 (stereo not given),u,-83.4*,u,u,u,-27.7%
NC(=S)N=Nc1c(O)n(CC(=O)Nc2ccccc2)c2ccccc12,u,-12.9,-22.3%,u,-3.3%,-10.4%
COC(=O)CC(=O)CSc1nc2c(cc1C#N)CCC2,u,8.5,18.4µM*,u,u,u
